Hits are enriched below; roughly 3.9% of the tested compounds scored in any of these assays.
HIF-2a block = HIF-2a reporter inhibitors, primary screen, luminescence, 786-0 RCC cells | 786-0 RCC cells HIF-2a reporter, luciferase luminescence, overnight | inhibition, % at 18.8 µM | 360,000 tested, 0.72% active | AID 624352, 2012;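 active means inhibition of the luminescence signal of 40% or more relative to plate controls, in a single-dose primary screen at 18.75 µM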
TROY NFkB inh = inhibitors of TROY-driven NF-kB signaling, primary screen, Q293 LMP1-TROYcd cells, NF-kB luciferase, uHTS; 360,000 tested, 0.98% active; Q293 LMP1-TROYcd NF-kB luciferase reporter, 4 h; inhibition, % at 10 µM; AID 1347056, 2019;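 active means compounds whose plate-normalised and pattern-corrected inhibition of the luciferase reporter signal at the single screening dose is 50% or more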
C8 TRAIL sens = viability loss with TRAIL in NB7+C8 cells, primary screen, TRAIL sensitizer project, cell-based, ATPlite luminescence; AID 624354, 2012; 360,000 tested, 1% active; inhibition (viability loss, TRAIL sensitization), % at 10 µM;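 active means compounds causing at least 50% loss of cell viability in the single-dose screen, relative to plate controls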
TWEAK Fn14 block = inhibitors of TWEAK-Fn14 signaling, primary screen, luciferase reporter cells, uHTS. TWEAK-stimulated Fn14 reporter cells, luciferase luminescence, 8 h. inhibition, % at 10 µM. 360,000 tested, 2% active; in the data active means inhibition above about 50%
HSP90 refold inh = HSP90 inhibitors, primary screen, cell lysate, luminescence. Heat shock protein HSP 90 (rabbit reticulocyte lysate; luciferase refolding). Rabbit reticulocyte lysate, luciferase refolding luminescence, 3 h. inhibition, % at 5.6 µM. 290,000 tested, 0.91% active;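 active means inhibition above the screen-wide mean plus 3 SD, computed separately per campaign, cut at about 16% in these data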;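 further: 0% = DMSO wells and 100% = 60 µM geldanamycin wells; inhibitors lower the luminescence because luciferase stays unfolded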
aSyn 5UTR inh = MLPCN primary screen, SNCA 5' untranslated region. alpha-synuclein 5'UTR reporter, inhibitor activity. inhibition, % (tested at 7.5 µM). 300,000 tested, 0.82% active. AID 1813, 2009; in the data active means inhibition above about 60%; inconclusive means no clear call, values can overlap the other calls;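 further: H4 neuroglioblastoma cells stably carrying SNCA 5'UTR luciferase fusion; 0% = DMSO wells and 100% = positive control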
Mdm2 MdmX conf = retested Mdm2-MdmX interaction blockers, confirmation, cell-based, luminescence, single concentration, set 2; SaOS-2 split-luciferase Mdm2/MdmX complementation; 740 tested, 99% active; inhibition, % at 8 µM; shares compounds with HIF-2a block;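 active means mean inhibition of the luminescence signal across two replicates at or above 26 percent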
Target sequence (O15151 whole entry, looked up): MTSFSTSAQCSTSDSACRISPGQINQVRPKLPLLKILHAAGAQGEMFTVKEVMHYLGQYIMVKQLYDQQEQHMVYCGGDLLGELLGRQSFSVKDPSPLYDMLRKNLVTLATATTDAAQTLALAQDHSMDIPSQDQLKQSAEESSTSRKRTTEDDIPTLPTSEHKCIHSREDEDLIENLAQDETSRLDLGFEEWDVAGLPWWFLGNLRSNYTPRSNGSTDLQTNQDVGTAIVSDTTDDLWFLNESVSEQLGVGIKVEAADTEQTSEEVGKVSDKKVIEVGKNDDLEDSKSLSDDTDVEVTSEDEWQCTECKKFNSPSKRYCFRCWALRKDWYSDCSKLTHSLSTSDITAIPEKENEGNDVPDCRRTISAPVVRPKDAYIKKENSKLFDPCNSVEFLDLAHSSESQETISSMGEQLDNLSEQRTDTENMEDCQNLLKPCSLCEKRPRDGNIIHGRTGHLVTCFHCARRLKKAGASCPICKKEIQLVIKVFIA
Target sequence (Q00987 whole entry, looked up): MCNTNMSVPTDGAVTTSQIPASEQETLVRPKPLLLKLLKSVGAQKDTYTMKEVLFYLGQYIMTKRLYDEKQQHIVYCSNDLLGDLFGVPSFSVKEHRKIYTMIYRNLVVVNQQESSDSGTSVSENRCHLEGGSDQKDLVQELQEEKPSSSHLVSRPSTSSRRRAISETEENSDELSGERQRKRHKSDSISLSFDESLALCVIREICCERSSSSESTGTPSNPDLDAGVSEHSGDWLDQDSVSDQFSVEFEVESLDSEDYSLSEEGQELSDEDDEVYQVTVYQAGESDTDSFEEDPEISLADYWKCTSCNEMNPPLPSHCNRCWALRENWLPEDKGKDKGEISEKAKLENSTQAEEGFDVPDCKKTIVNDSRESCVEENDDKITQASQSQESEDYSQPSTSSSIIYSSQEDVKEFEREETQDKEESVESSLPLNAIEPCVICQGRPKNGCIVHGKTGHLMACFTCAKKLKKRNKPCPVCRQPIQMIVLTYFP
HIF-2a inh conf = HIF-2a reporter inhibitor retest, confirmation, luminescence, 786-0 RCC cells; 1,800 tested, 56% active; shares compounds with HIF-2a block; inhibition, % at 18.8 µM; AID 651580, 2012; HIF-2a luciferase reporter luminescence, overnight;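 active means mean inhibition across four replicates of at least 40 percent at the single tested concentration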
HIF-1a counter = HIF-1a luciferase reporter signal reduction – MiaPaCa-2 cells, single concentration, counter-screen for HIF-2a inhibitor project, confirmation | shares compounds with HIF-2a block | MiaPaCa-2 HIF-1a luciferase reporter, desferoxamine, overnight | inhibition, % at 18.8 µM | 1,800 tested, 72% active;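 active means mean inhibition of the reporter signal across four replicates at the single tested dose of 50% or more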
The depositor's hits bear a star.

c1ccc(Oc2ncnc3sccc23)cc1 was read as HIF-2a block -11, TROY NFkB inh 1, C8 TRAIL sens -11, TWEAK Fn14 block -1, HSP90 refold inh -3 and aSyn 5UTR inh -1.
For COc1ccccc1-c1cc2nc(C)c(CCC(=O)NCc3ccco3)c(C)n2n1 the results were HIF-2a block 49*, TROY NFkB inh 12, C8 TRAIL sens 9, TWEAK Fn14 block 47, HSP90 refold inh -1, aSyn 5UTR inh 21, HIF-2a inh conf 55* and HIF-1a counter 41.
CNC(=O)c1cc(Oc2ccc(NC(=O)Nc3ccc(Cl)c(C(F)(F)F)c3)cc2)ccn1 was read as HIF-2a block 15, TROY NFkB inh 62*, C8 TRAIL sens 71*, TWEAK Fn14 block 84* and Mdm2 MdmX conf 99*.
Clc1ccc(Cc2nc(-c3ccncc3)no2)cc1 was read as HIF-2a block -53, TROY NFkB inh 5, C8 TRAIL sens 9, TWEAK Fn14 block -4, HSP90 refold inh -2 and aSyn 5UTR inh -13.
For COc1ccc(C(=O)/C=C/C(=O)N(CC(=O)NC2CCCCC2)Cc2ccccc2)c(O)c1 the results were HIF-2a block 71*, TROY NFkB inh 3, C8 TRAIL sens 31, TWEAK Fn14 block 43, HSP90 refold inh 1, aSyn 5UTR inh 67*, HIF-2a inh conf 98* and HIF-1a counter 103*.
COc1ccc(C2C(=O)NN=C2C)cc1 (stereo not drawn) was read as HIF-2a block 8, TROY NFkB inh -19, C8 TRAIL sens -8 and TWEAK Fn14 block 9.
For O=C(O)c1ccc(N/N=C/c2cc3c(cc2[N+](=O)[O-])OCO3)cc1 the results were HIF-2a block 6, TROY NFkB inh -7, C8 TRAIL sens -10, TWEAK Fn14 block 34, HSP90 refold inh 8 and aSyn 5UTR inh -52.
`COc1cc(C(=O)N2CCCCC2c2cc(C(=O)Nc3ccccc3)no2)cc(OC)c1C` (stereo not drawn) gave HIF-2a block 7, TROY NFkB inh 12, C8 TRAIL sens 6 and TWEAK Fn14 block 12.
Screening C/C(=N\Nc1ccc(Cl)c(C(=O)O)c1)c1ccc2c(c1)OCO2 returned HIF-2a block -156, TROY NFkB inh -36, C8 TRAIL sens -2, TWEAK Fn14 block -10, HSP90 refold inh 9 and aSyn 5UTR inh -73.
Screening O=C(CCl)Nc1cc2[nH]c(=O)[nH]c2cc1Br returned HIF-2a block -6, TROY NFkB inh 9, C8 TRAIL sens 26, TWEAK Fn14 block -15, HSP90 refold inh 2, aSyn 5UTR inh -45 and Mdm2 MdmX conf 103*.
For CCOc1ccc(Nc2ncnc3ccc([N+](=O)[O-])cc23)cc1 the results were HIF-2a block 15, TROY NFkB inh 51*, C8 TRAIL sens 15, TWEAK Fn14 block 77*, HSP90 refold inh 3, aSyn 5UTR inh -2 and Mdm2 MdmX conf 87*.
For CN(C)c1ccc(CNc2nc3cc(-c4ccc(F)cc4)sc3c(=O)n2C)cc1 the results were HIF-2a block -256, TROY NFkB inh 6, C8 TRAIL sens 21 and TWEAK Fn14 block 38.
`CC(=O)Nc1sc2c(c1-c1nc3ccccc3s1)CN(C(C)C)CC2` gave HIF-2a block 9, TROY NFkB inh 12, C8 TRAIL sens 54*, TWEAK Fn14 block 1 and Mdm2 MdmX conf 103*.
CC(=O)Nc1cccc(C(=O)/C=C/c2ccc(Br)cc2)c1 was read as HIF-2a block 92*, TROY NFkB inh 25, C8 TRAIL sens 20, TWEAK Fn14 block 67*, HSP90 refold inh 4, aSyn 5UTR inh -76, Mdm2 MdmX conf 103*, HIF-2a inh conf 16 and HIF-1a counter 105*.
For O=C(COC(=O)c1ccc[nH]c1=O)Nc1ccc(S(=O)(=O)N2CCCC2)cc1 the results were HIF-2a block 59*, TROY NFkB inh 56*, C8 TRAIL sens -7, TWEAK Fn14 block 10, HSP90 refold inh 4, aSyn 5UTR inh 9, HIF-2a inh conf 0 and HIF-1a counter 18.
CCSc1nc2ccccc2n1C(=O)/C=C/c1ccc(OC)c(OC)c1 was read as HIF-2a block 78*, TROY NFkB inh 39, C8 TRAIL sens -8, TWEAK Fn14 block 100*, HSP90 refold inh -3, aSyn 5UTR inh -168, Mdm2 MdmX conf 102*, HIF-2a inh conf 6 and HIF-1a counter 101*.
CCOC(=O)c1c(SCCN2CCCC2)n(-c2ccccc2)c(=S)n(-c2ccccc2)c1=O was read as HIF-2a block 78*, TROY NFkB inh 4, C8 TRAIL sens 30, TWEAK Fn14 block -7, HIF-2a inh conf 93* and HIF-1a counter 102*.
`COc1cccc(Nc2nc(-c3sc(NC(=O)c4ccco4)nc3C)cs2)c1` gave HIF-2a block -37, TROY NFkB inh -14, C8 TRAIL sens 4, TWEAK Fn14 block 8, HSP90 refold inh 14 and aSyn 5UTR inh 25.
`CCCCNc1nc(=S)n(-c2ccccc2)c(C)c1C(C)=O` gave HIF-2a block 51*, TROY NFkB inh 4, C8 TRAIL sens 12, TWEAK Fn14 block 11, HSP90 refold inh -3, aSyn 5UTR inh 1, HIF-2a inh conf -12 and HIF-1a counter 30.
For COc1ccc(C(C(=O)NC2CCCC2)n2c(CSCCOc3ccccc3)nc3ccccc32)cc1 (stereo not drawn) the results were HIF-2a block 43*, C8 TRAIL sens 12, HIF-2a inh conf 74* and HIF-1a counter 63*.
For CCOC(=O)CC[C@H](NC(=O)Cn1cnc2c(NCc3ccccc3)ncnc21)C(=O)OCC the results were HIF-2a block 11, TROY NFkB inh -14, C8 TRAIL sens -3 and TWEAK Fn14 block 12.
Screening COc1ccc(C2=Nc3ccccc3N(C(=O)c3cccnc3)C2C(=O)NC2CCCC2)cc1 (stereo not drawn) returned HIF-2a block -38 and C8 TRAIL sens -16.

Screening results (PubChem BioAssay)
